Records with an inconclusive call do not appear. Calls of active or inactive are those of the source. Unless noted, the call rests on the fitted dose curve. Peptide text beside a SMILES is read from it.
Experiments:
[1] = qHTS for Inhibitors of the Functional Ribonucleoprotein Complex (vRNP) of Lassa (LASV) Arenavirus: LASV Primary Screen - GLuc reporter signal (AID 1347082; calls by dose curve; tested in HEK293 reporter line; further: nearly all actives have a fitted effect of over 60% in size); settings: LASV minigenome vRNP, Gaussia luciferase reporter; series mostly up to 57.5 µM
[2] = qHTS for Inhibitors of the Functional Ribonucleoprotein Complex (vRNP) of Lassa (LASV) Arenavirus: Viability assay - alamar blue signal for LASV Primary Screen (AID 1347083; calls by dose curve; tested in HEK293 reporter line; further: nearly all actives have a fitted effect of over 80% in size); settings: cell viability, alamar blue fluorescence (LASV minigenome counter-screen); series mostly up to 57.5 µM
[3] = qHTS for Inhibitors of the Functional Ribonucleoprotein Complex (vRNP) of Lymphocytic Choriomeningitis Arenaviruses (LCMV): Viability assay - alamar blue signal for LCMV Primary Screen (AID 1347085; calls by dose curve; tested in HEK293 reporter line; further: nearly all actives have a fitted effect of over 80% in size); settings: alamar blue viability counter-screen, LCMV vRNP screen cells; series mostly up to 57.5 µM
[4] = molecular target: Nucleoprotein (Lymphocytic choriomeningitis virus (strain Armstrong)) (UniProt P09992); test: qHTS for Inhibitors of the Functional Ribonucleoprotein Complex (vRNP) of Lymphocytic Choriomeningitis Arenaviruses (LCMV): LCMV Primary Screen - GLuc reporter signal (AID 1347086); settings: LCMV minigenome vRNP cell assay, Gaussia luciferase reporter; series mostly up to 57.5 µM; further: nearly all actives have a fitted effect of over 70% in size
Chain of Nucleoprotein (Lymphocytic choriomeningitis virus (strain Armstrong)) (P09992 whole entry, looked up): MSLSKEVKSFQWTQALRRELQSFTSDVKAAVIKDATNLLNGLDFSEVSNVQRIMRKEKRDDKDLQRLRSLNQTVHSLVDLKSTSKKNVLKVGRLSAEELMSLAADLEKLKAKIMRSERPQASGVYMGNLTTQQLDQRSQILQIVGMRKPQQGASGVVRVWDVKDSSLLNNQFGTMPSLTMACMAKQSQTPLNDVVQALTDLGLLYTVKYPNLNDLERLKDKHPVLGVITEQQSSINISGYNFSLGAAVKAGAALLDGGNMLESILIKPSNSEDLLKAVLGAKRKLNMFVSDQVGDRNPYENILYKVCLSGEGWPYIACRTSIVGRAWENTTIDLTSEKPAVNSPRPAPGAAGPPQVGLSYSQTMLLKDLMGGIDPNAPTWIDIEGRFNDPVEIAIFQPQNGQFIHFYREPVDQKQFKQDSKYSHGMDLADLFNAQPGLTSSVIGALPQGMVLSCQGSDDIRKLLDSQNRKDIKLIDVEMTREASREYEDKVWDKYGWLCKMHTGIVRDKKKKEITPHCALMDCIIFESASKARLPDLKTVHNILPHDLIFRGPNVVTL

Measured: Potency

CCCCNc1c(C(=O)OCC)c(C)nc2c1cnn2CC
inactive: [1] | [2] | [3] | [4]

CCOC(=O)[C@H](CCc1ccccc1)N[C@H]1CS[C@H](c2cccs2)CN(CC(=O)O)C1=O
inactive: [1] | [2] | [3] | [4]

CC(=O)NC(Cc1ccccc1)C(=O)O (stereo not given)
inactive: [1] | [2] | [3] | [4]

CC(Cc1cccc(C(F)(F)F)c1)NCCOC(=O)c1ccccc1 (stereo not given)
inactive: [1] | [2] | [3] | [4]

CCCCN=C(N)N=C(N)N
inactive: [1] | [2] | [3] | [4]

O=C1OC(OC(=O)c2cccnc2Nc2cccc(C(F)(F)F)c2)c2ccccc21 (stereo not given)
inactive: [1] | [2] | [3] | [4]

COc1ccc2nc(NC(=O)Nc3ccccc3)sc2c1
inactive: [1] | [2] | [3] | [4]

COCCc1ccc(OCC2CO2)cc1 (stereo not given)
inactive: [1] | [2] | [3] | [4]

O=C(O)CCC(=O)OC[C@@H](NC(=O)C(Cl)Cl)[C@H](O)c1ccc([N+](=O)[O-])cc1
inactive: [1] | [2] | [3] | [4]

CC(N)C(=O)OC(C)(C)Cc1ccc(Cl)cc1 (stereo not given)
inactive: [1] | [2] | [3] | [4]

Cc1c(Cn2ccnc2)c2ccccc2n1CCC(=O)O
inactive: [1] | [2] | [3] | [4]

CC[C@H](c1ccc(O)cc1)[C@@H](CC)c1ccc(O)cc1
inactive: [1] | [2] | [3] | [4]

CCOC(=O)Cn1cccc1-c1nc(-c2ccc(OC)cc2)c(-c2ccc(OC)cc2)s1
inactive: [1] | [2] | [3] | [4]

CC(=O)N[C@H]1[C@H]([C@H](O)[C@H](O)CO)OC(C(=O)O)=C[C@@H]1N=C(N)N
inactive: [1] | [2] | [3] | [4]

NC(N)=N/N=C/c1c(Cl)cccc1Cl
inactive: [1] | [2] | [3] | [4]

NC(=O)c1ncn([C@@H]2O[C@H](CO)[C@@H](O)[C@H]2O)c1N
inactive: [1] | [2] | [3] | [4]

Nc1c2c(nc3c1CCC3)CCCC2
inactive: [1] | [2] | [3] | [4]

O=c1[nH]c2ccccc2c(=O)n1CCCl
inactive: [1] | [2] | [3] | [4]

CC(=O)OCC(=O)[C@@]1(O)CCC2C3CCC4=CC(=O)CC[C@]4(C)C3[C@@H](O)C[C@@]21C (stereo not given in full)
inactive: [1] | [2] | [3] | [4]

Oc1c(I)cc(Cl)c2cccnc12
inactive: [1] | [2] | [3] | [4]

Nc1ccn([C@H]2CC[C@@H](CO)O2)c(=O)n1
inactive: [1] | [2] | [3] | [4]

CCC(=O)Nc1ccc(O)cc1
inactive: [1] | [2] | [3] | [4]

COC(=O)c1cc(S(N)(=O)=O)ccc1OC
inactive: [1] | [2] | [3] | [4]

CN(C(=O)c1c(O)c2ccccc2n(C)c1=O)c1ccccc1
inactive: [1] | [2] | [3] | [4]

CC(C)(C)c1nnc(NS(=O)(=O)c2ccc(N)cc2)s1
inactive: [1] | [2] | [3] | [4]

O=C1c2ccccc2C(=O)C1c1ccccc1
inactive: [1] | [2] | [3] | [4]

C[C@H]1[C@H]2CC[C@H]3[C@@H]4CC=C5C[C@@H](N(C)C)CC[C@]5(C)[C@H]4CC[C@]23CN1C
inactive: [1] | [2] | [3] | [4]

NCCc1ccc(O)c(O)c1
inactive: [1] | [2] | [3] | [4]

Cc1cccc(N(C)C(=S)Oc2ccc3c(c2)C2CCC3C2)c1 (stereo not given)
inactive: [1] | [2] | [3] | [4]

CCCCCC1Nc2cc(C(F)(F)F)c(S(N)(=O)=O)cc2S(=O)(=O)N1 (stereo not given)
inactive: [1] | [2] | [3] | [4]

CCCCCCCCCCCCCCCCCCOCC(O)CO (stereo not given)
inactive: [1] | [2] | [3] | [4]

C[N+]1(C)CCC(=C(c2ccccc2)c2ccccc2)CC1
inactive: [1] | [2] | [3] | [4]

CN1CCN(CCCN2c3ccccc3Sc3ccc(S(=O)(=O)N(C)C)cc32)CC1
inactive: [1] | [2] | [3] | [4]

CC(C(=O)O)c1ccc(CC2CCCC2=O)cc1 (stereo not given)
inactive: [1] | [2] | [3] | [4]

CCN(CC)C(=O)N1CCN(C)CC1
inactive: [1] | [2] | [3] | [4]

COc1ccc2c(c1OC)C(=O)O[C@@H]2[C@H]1c2c(cc3c(c2OC)OCO3)CCN1C
inactive: [1] | [2] | [3] | [4]

CCN(CC)CCOc1ccccc1C(=O)CCc1ccccc1
inactive: [1] | [2] | [3] | [4]

CC1CC(=O)NN=C1c1ccc(NCC(C)(C)NCC(O)COc2cc(Cl)ccc2C#N)cc1 (stereo not given)
inactive: [1] | [2] | [3] | [4]

O=C(Nc1ccc(S(=O)(=O)N2CCOCC2)cc1)c1cc(Cl)ccc1NS(=O)(=O)c1ccc(Cl)s1
inactive: [1] | [2] | [3] | [4]

CCCCC1(COC(=O)CCC(=O)O)C(=O)N(c2ccccc2)N(c2ccccc2)C1=O
inactive: [1] | [2] | [3] | [4]

COc1ccc(-n2nc(CCC(=O)N(C)O)cc2-c2ccc(Cl)cc2)cc1
inactive: [1] | [2] | [3] | [4]

N#Cc1cc(NC(=O)C(=O)O)c(Cl)c(NC(=O)C(=O)O)c1
inactive: [1] | [2] | [3] | [4]

CCCc1ncc(C(=O)O)s1
inactive: [1] | [2] | [3] | [4]

Nc1ccncc1N
inactive: [1] | [2] | [3] | [4]

O=C(OCC(O)CO)c1ccccc1Nc1ccnc2c(C(F)(F)F)cccc12 (stereo not given)
inactive: [1] | [2] | [3] | [4]

Clc1ccc(C(Cn2ccnc2)OCc2c(Cl)cccc2Cl)c(Cl)c1 (stereo not given)
inactive: [1] | [2] | [3] | [4]

O=C(O)CCc1nc(-c2ccccc2)c(-c2ccccc2)o1
inactive: [1] | [2] | [3] | [4]

CC(O)Cn1cnc2c1c(=O)n(C)c(=O)n2C (stereo not given)
inactive: [1] | [2] | [3] | [4]

CCN1CCN(c2cc(-c3ccc(F)cc3)c3c(n2)CCCCCC3)CC1
inactive: [1] | [2] | [3] | [4]

CC(=O)Oc1ccc(C(=C2CCCCC2)c2ccc(OC(C)=O)cc2)cc1
inactive: [1] | [2] | [3] | [4]

CC(=O)Oc1c(C)c(C)c2c(c1C)CC[C@@](C)(CCC[C@H](C)CCC[C@H](C)CCCC(C)C)O2
inactive: [1] | [2] | [3] | [4]

CCCC(=O)OC[C@@H](OC(=O)CCC)[C@@H](OC(=O)CCC)[C@H](Cn1c2nc(=O)[nH]c(=O)c-2nc2cc(C)c(C)cc21)OC(=O)CCC
inactive: [1] | [2] | [3] | [4]

CC(=O)N[C@@H](CO)C(=O)N[C@@H](CC(=O)O)C(=O)N[C@@H](CCCCN)C(=O)N1CCC[C@H]1C(=O)O (Ac-SDKP-OH)
inactive: [1] | [2] | [3] | [4]

C=C1C(=C/C=C2\CCC[C@]3(C)[C@@H]([C@H](C)/C=C/[C@@H](O)C4CC4)CC[C@@H]23)C[C@@H](O)C[C@@H]1O
inactive: [1] | [2] | [3] | [4]

COCC(=O)O[C@]1(CCN(C)CCCc2nc3ccccc3[nH]2)CCc2cc(F)ccc2[C@@H]1C(C)C
inactive: [1] | [2] | [3] | [4]

C[C@]12CC[C@H]3[C@@H](CCC4=CC(=O)CC[C@@]43C)[C@@H]1CC[C@@H]2C(=O)CO
inactive: [1] | [2] | [3] | [4]

CNC(=O)Oc1ccc2c(c1)[C@]1(C)CCN(C)[C@@H]1N2C
inactive: [1] | [2] | [3] | [4]

CCCCCCOC(=O)NC(=N)c1ccc(NCc2nc3cc(C(=O)N(CCC(=O)OCC)c4ccccn4)ccc3n2C)cc1
inactive: [1] | [2] | [3] | [4]

CC1(C)CO[C@@H](CC(=O)O)CN1
inactive: [1] | [2] | [3] | [4]

COC(=O)C1=C(C)NC(COC(N)=O)=C(C(=O)OC(C)C)C1c1cccc(Cl)c1Cl (stereo not given)
inactive: [1] | [2] | [3] | [4]

— PubChem BioAssay (NCATS)
